TRHR agonist-1 = qHTS for Small Molecule Agonists and Allosteric Enhancers of Human TRH Receptor: Primary Screen for Agonists; activation, % at 2 µM; hit rate 0.18% among 360,000; TRHR cells, calcium flux fluo-8, FDSS agonist mode; Thyrotropin-releasing hormone receptor (Homo sapiens), P34981; in the data active = activation above about 30%
Target sequence (P34981 whole entry, looked up): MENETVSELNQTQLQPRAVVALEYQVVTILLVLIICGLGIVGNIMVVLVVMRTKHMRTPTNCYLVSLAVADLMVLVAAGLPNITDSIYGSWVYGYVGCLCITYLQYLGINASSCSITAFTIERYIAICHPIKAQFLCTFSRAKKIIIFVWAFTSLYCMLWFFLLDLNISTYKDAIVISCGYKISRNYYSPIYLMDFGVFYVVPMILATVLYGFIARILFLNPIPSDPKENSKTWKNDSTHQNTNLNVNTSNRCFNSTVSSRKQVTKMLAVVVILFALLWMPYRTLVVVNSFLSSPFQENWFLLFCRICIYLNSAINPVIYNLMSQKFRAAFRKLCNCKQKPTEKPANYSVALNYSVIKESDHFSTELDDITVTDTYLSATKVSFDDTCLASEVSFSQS
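Fluo-8-loaded TRHR cells; 10 s baseline, compound added, kinetic Ca2+ fluorescence read 1/s, agonist mode.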
GRP78 ERSR act = qHTS for Inducers of the Endoplasmic Reticulum Stress Response (ERSR) in Human Glioma: qHTS | U87-MG GRP78 promoter luciferase reporter, 16 h | Potency, µM, hits mostly activators | hit rate 0.02% among 420,000 | AID 602332, 2012; note: series mostly up to about 76 µM; nearly all actives have a fitted effect of over 35% in size
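Stably transfected U87-MG glioma cells carrying a GRP78-based luciferase sensor; 16 h compound incubation. Luminescence end-point read 10 min after Bright-Glo addition at room temperature.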
TRPML1 blocker = qHTS for Inhibitors of the Human Mucolipin Transient Receptor Potential 1 (TRPML1); Mucolipin-1 (Homo sapiens), Q9GZU1; TRPML1-inducible cells, Ca2+ dye fluorescence, FDSS; stronger effect = lower value; inhibition of EC80 agonist-evoked calcium signal; activity change, negative = inhibition, % (test concentration not listed); AID 624415, 2012; hit rate 0.02% among 390,000; in the data active = activity change below about -50%; inconclusive = between about -30% and that limit;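 note: stimulus is agonist 54-4 at its EC80 concentration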
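Tet-induced TRPML1-DL cells loaded with Ca8 no-wash calcium dye were read kinetically on FDSS. Compound addition was followed by EC80 agonist 54-4 (4 uM final); inhibition was read over 110 s.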
TRHR enhancer-1 = qHTS for Small Molecule Agonists and Allosteric Enhancers of Human TRH Receptor: Primary Screen for Enhancers. TRHR cells, fluo-8 calcium fluorescence, EC20 TRH enhancement. enhancement, % at 2 µM. hit rate 0.66% among 360,000. AID 493056, 2011; in the data active = enhancement above about 30%
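TRHR-expressing cells loaded with fluo-8 calcium dye were read kinetically (ex 480/em 530) during compound addition, then stimulated with an EC20 of TRH (10 nM final). Enhancement of the Gq-mediated intracellular calcium response was scored.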
TRPML1 ag = qHTS for Agonists of the Human Mucolipin Transient Receptor Potential 1 (TRPML1) | Mucolipin-1 (Homo sapiens), Q9GZU1 | TRPML1-expressing cells, Ca2+ dye fluorescence, FDSS | activation, % (test concentration not listed) | hit rate 0.12% among 410,000; in the data active = activation above about 50%; inconclusive = mostly about 30% to 49%
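Tetracycline-induced TRPML1-DL cells are seeded and incubated overnight before loading with a no-wash Ca2+ dye and quencher. Agonist activity is taken from the 110 s fluorescence read following compound pin-transfer on an FDSS, before EC80 54-4 challenge.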
TRHR enhancer-2 = qHTS for Small Molecule Agonists and Allosteric Enhancers of Human TRH Receptor: Confirmation Screen for Enhancers | shares compounds with TRHR enhancer-1 | TRH receptor cell assay, enhancer confirmation qHTS | activity change, negative = inhibition, % at 46.1 µM | 970 tested, under 10 active | AID 493076, 2011;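 note: compound effect scored on response to added TRH at EC20 of 10 nM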
TRHR agonist-2 = qHTS for Small Molecule Agonists and Allosteric Enhancers of Human TRH Receptor: Confirmation Screen for Agonists. shares compounds with TRHR enhancer-1. hit rate 8% among 970. Potency, µM (doses to about 46.1 µM), hits mostly activators. TRHR-expressing cells, agonist activation read-out; note: nearly all actives have a fitted effect of over 75% in size
Hits are given with their value; – = inactive; ? = inconclusive; · = no result shown. An excerpt weighted towards active compounds, which were near 0.8% of everything screened. Unless noted, calls come from the whole dose curve; as a rule, active = well fitted curve in the direction sought with a large enough effect; inconclusive = small, poorly fitted or top-dose-only effect, or another doubt; inactive = no such curve, though single readings can be large; an effect the other way counts as inactive or inconclusive.

SMILES	TRHR agonist-1	GRP78 ERSR act	TRPML1 blocker	TRHR enhancer-1	TRPML1 ag	TRHR enhancer-2	TRHR agonist-2
CCN(CC)CCCNC(=S)N1CCN(c2nc(-c3ccccc3)cs2)CC1	–	–	?	42.2	–	–	?
COc1ccc2c(c1)-c1nc(-n3ncc(C(=O)NC(C)(C)CO)c3C3CC3)ncc1CC2	·	–	·	·	·	·	·
O=C(Cc1ccccc1)NC1CCN(Cc2ccccc2)CC1	–	–	–	61	–	–	–
COc1ccc(C(=O)NC2=NCCS2)cc1S(=O)(=O)N1CCOCC1	·	–	–	·	–	·	·
Cc1ccc2occ(CN3CCOc4ccc(C(C)(O)COc5ccccc5)cc4C3)c(=O)c2c1 (configuration not stated)	·	–	·	·	·	·	·
C[C@@H]1CN(Cc2ccc3c(c2)CN(Cc2cccn2-c2cccnc2)CCO3)C[C@H](C)O1	·	–	·	·	·	·	·
CC(OC(=O)CN1C(=O)C2CC=CCC2C1=O)C(=O)Nc1ccc(F)cc1Cl (configuration not stated)	–	–	–	43	–	–	–
Cc1cccc(-n2ncc3c(N(C)C4CCCCC4)ncnc32)c1	–	–	–	48.6	–	–	–
S=C(Nc1ccc(Cl)cc1)N1CCN(C2CCCCC2)CC1	–	–	–	53.1	–	–	–
NS(=O)(=O)c1ccc(CCNC(=O)C2CCC(Cn3c(=S)[nH]c4ccccc4c3=O)CC2)cc1 (configuration not stated)	–	–	–	41.0	–	–	–
COc1ccc2cc(-c3cn4c(n3)sc3cc(F)ccc34)c(=O)oc2c1	–	–	–	–	–	·	·
Cn1nc(C(=O)NCc2ccccc2)cc1C(=O)NCc1ccccc1	–	–	–	–	–	·	·
CCOC(=O)Cc1nnc(NC(=O)COc2ccc(C)cc2)s1	–	–	–	41.1	–	?	–
COc1cc(-c2ccc(C(F)(F)F)cn2)cc2c1OCCN(S(=O)(=O)C[C@]13CC[C@H](CC1=O)C3(C)C)C2	·	–	·	·	·	·	·
CC1CN(CCC(=O)N2CCCC(C(=O)c3nccn3C)C2)Cc2cc(Cl)ccc2O1 (configuration not stated)	·	–	·	·	·	·	·
CC(=O)Nc1ccc(Sc2ncccc2C(=O)Nc2cc(Cl)cc(Cl)c2)cn1	–	–	–	–	–	·	·
CC(=O)c1ccc(N2CCN(C(=O)c3cccs3)CC2)c(F)c1	–	–	–	–	–	–	–
O=C(Nc1ccc2nc(N3CCOCC3)sc2c1)c1cc2ccccc2o1	·	–	?	·	–	·	·
CCOc1ccc(N(C)S(=O)(=O)c2ccc3[nH]cc(C(=O)NCC(OC)OC)c(=O)c3c2)cc1	–	–	–	–	–	·	·
CCCn1c(SCC(=O)N2CCCCC2)nnc1-c1ccco1	–	–	–	49	–	–	–
O=C(O)CCCC(=O)N1N=C(c2ccccc2)CC1c1ccc2nccnc2c1 (configuration not stated)	–	–	–	46	–	–	–
O=C(CN1CCN(c2ccccc2F)CC1)c1ccc(O)cc1O	–	–	–	94.5	–	–	–
CS(=O)(=O)c1ccc(C(=O)NCc2ccc(F)cc2)cc1	–	–	–	60.1	–	–	–
O=C(N/N=C/c1c(O)n(-c2ccccc2Cl)c(=O)c2ccccc12)c1cccnc1	–	–	–	40	–	–	?
COc1ccc(NC(=O)CN(C)C(=O)CNC(=O)c2sc3ccccc3c2Cl)cc1	–	–	–	44.7	–	–	–
SMILES	TRHR agonist-1	GRP78 ERSR act	TRPML1 blocker	TRHR enhancer-1	TRPML1 ag	TRHR enhancer-2	TRHR agonist-2
[2H]C([2H])(CCOS(N)(=O)=O)c1ccccc1	–	–	–	43.8	–	–	?
COc1ccc(NC(=O)c2ccc3c(=O)n4c(nc3c2)CCCCC4)cc1	–	–	–	76	–	–	–
Cc1cccn2c(=O)c(C=Nc3ccccc3)c(NCCO)nc12	–	–	–	44	–	–	–
NC(=O)CSc1nnc(-c2ccc(S(=O)(=O)N3CCCCC3)cc2)n1-c1ccccc1	–	–	–	50	–	?	–
COc1cc(CN2CCOc3ccc(CN4CCC(Oc5cccnc5)CC4)cc3C2)ccc1F	·	–	·	·	·	·	·
Cc1ccc(CN2C[C@@H](Sc3nc(C)cc(C)n3)C[C@H]2C(=O)N2CCN(c3ccccc3F)CC2)cc1	·	–	·	·	·	·	·
N#Cc1ccc(-c2cccnc2)nc1SCC(=O)c1ccccc1	37.7	–	–	–	?	–	–
Cn1nc(C(=O)NCCN2Cc3ccccc3OC(c3ccsc3)C2)c2ccccc2c1=O (configuration not stated)	·	–	·	·	·	·	·
CCCCNC(=O)c1cc2c(=O)n3cccc(C)c3nc2n1C	–	·	·	–	·	·	·
COc1cc(C(=S)N2CCOCC2)ccc1OC(=O)c1cccc(C)c1	–	–	–	48.5	–	–	–
COc1ccccc1-c1ccnc(-n2ncc(C(=O)N3CCN(C4CCCC4)CC3)c2-c2ccco2)n1	·	–	·	·	·	·	·
COc1ccc(CCNC(=O)CSc2nc(N)c(C#N)c(-c3cccs3)c2C#N)cc1OC	141.0	–	–	–	–	–	–
